The values below come from PubChem BioAssay (NCATS).

Values without a mark were called inactive. The call rests on the fitted dose curve.

A short description of the assay: qHTS drug screen for cell cycle checkpoint inhibitors in PARPi-resistant BRCA-mutant ovarian cancer cell lines. (AID 1963452). Conditions: PEO1/OlaR viability, CellTiter-Glo luminescence, 96 h; hits give low values. An outline of the steps: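 PEO1, PEO4 and PEO1/OlaR ovarian cancer cells, 600 per well, exposed 96 h at 37C to a dilution series. Viability read by CellTiter-Glo luminescence, normalized to DMSO and empty wells; activity summarized as Z-AUC.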
For `C[C@H](c1ccc(F)cc1CCCC(=O)O)N(c1cc(F)ccc1F)S(=O)(=O)c1ccc(Cl)cc1`, the Z-AUC is -0.634. Then `Cc1cn([C@@H]2C[C@@H](O)[C@H](CO)O2)c(=O)[nH]c1=O`, with 0.721; and `CCOC(=O)[C@@H](N)CCC(=O)N[C@@H](CSCc1ccccc1)C(=O)N[C@@H](C(=O)OCC)c1ccccc1`, with 1.2. As to `CC(C)C[C@@H](N)[C@H](O)C(=O)N[C@H](C(=O)N[C@H](C(=O)N[C@@H](CC(=O)O)C(=O)O)C(C)C)C(C)C`, the Z-AUC is -0.687. Then `CC[C@H](C=C[C@@H](C)[C@H]1CC[C@H]2[C@@H]3CC=C4C[C@@H](O)CC[C@]4(C)[C@@H]3CC[C@]12C)C(C)C`, with 0.764; and `CN1CCN(c2cccc(Nc3nc4c(-c5ccc(S(C)(=O)=O)cc5)cccn4n3)c2)CC1`, with 0.515; and `CN1CCC(COc2cnc(-c3cccc(Cn4nc(-c5cccc(C#N)c5)ccc4=O)c3)nc2)CC1`, with -0.437. As for `O=S(=O)(O)c1ccc2cc(N=Nc3cc(S(=O)(=O)O)c4cccnc4c3O)ccc2c1`, the Z-AUC was 0.327. On to `Cc1nc2c([nH]1)CCN(C(=O)c1ccc(NC(=O)c3ccccc3-c3ccccc3)cc1)c1ccccc1-2`, for which the Z-AUC was 0.604. Turning to `CCc1cc(-c2n[nH]c(C)c2-c2ccc3c(c2)OCCO3)c(O)cc1O`, the Z-AUC was 0.644.

On to `COc1nc(C)cnc1NS(=O)(=O)c1cccnc1-c1ccc(-c2nnco2)cc1`, for which the Z-AUC was 1.25. Then `C[C@@]1(C(=O)Nc2ccc(F)nc2)CCCN1c1nc(Nc2cc(C3CC3)[nH]n2)c2cccn2n1`, with 0.31.

Turning to `Cc1ccc(NC(=O)c2ccc(CN3CCN(C)CC3)cc2)cc1Nc1nc(-c2cccnc2)cs1`, the Z-AUC was -0.78. Take `CC1=C(C(=O)Nc2cc3cn[nH]c3cc2F)C(c2ccc(C(F)(F)F)cc2)CC(=O)N1` (centres undefined): the Z-AUC was -0.362.

Consider `N[C@@H](CC(=O)N1CCn2c(nnc2C(F)(F)F)C1)Cc1cc(F)c(F)cc1F`, for which the Z-AUC was 0.69. Regarding `NCC1CCC(C(=O)O)CC1` (centres undefined), the Z-AUC is -0.425.

With `C#CCN(C)CC1=Cc2ccccc2Oc2ccccc21`, the Z-AUC was -0.343. `CCN1CCN(c2ccc(Nc3cc(N(C)C(=O)Nc4c(Cl)c(OC)cc(OC)c4Cl)ncn3)cc2)CC1`: the Z-AUC was 0.0169. With `CCC(c1ccc(O)cc1)C(CC)c1ccc(O)cc1` (centres undefined), the Z-AUC was -0.216. Then `COc1ccc2nc3cc(Cl)ccc3c(Nc3cc(CN4CCCC4)c(O)c(CN4CCCC4)c3)c2n1`, with 1.63; and `COc1ccc(-c2oc3c(CC=C(C)C)c(O)cc(O)c3c(=O)c2O)cc1`, with 0.707.

As to `CCCCOCCOc1nc(-c2ccc(C(=O)O)c(F)c2)sc1C`, the Z-AUC was 1.12. The result for `Cc1ccccc1C(C(=O)NC1CCCCC1)N(C(=O)CNc1ccc(C#N)cc1)c1cccc(F)c1` (centres undefined) reads 0.169; that for `Cc1csc(-c2nnc(Nc3ccc(Oc4ncccc4-c4ccnc(N)n4)cc3)c3ccccc23)c1`, -0.397. Then `CCN(CCO)CCCOc1ccc2c(Nc3cc(CC(=O)Nc4cccc(F)c4)[nH]n3)ncnc2c1`, with -0.614.

For the compound `Cc1cc(OCCCS(C)(=O)=O)cc(C)c1-c1cccc(COc2ccc3c(c2)OC[C@H]3CC(=O)O)c1`, the Z-AUC is -0.127. Then `Cc1nn(Cc2ccccc2Cl)c(C)c1CN(C)CC(O)COc1ccc(Cl)cc1` (centres undefined), with 0.675; and `COc1nccc(-c2c(-c3ccc(F)cc3)ncn2C2CCC(O)CC2)n1` (centres undefined), with 1.26; and `Cc1cc2c(cc1C1(c3ccc(C(=O)O)cn3)CC1)C(C)(C)CCC2(C)C`, with -0.226.

As for `CN(C)c1ccc(-c2nc3ncc(Cl)c(N4CCN(CC(=O)Nc5nccs5)CC4)c3[nH]2)cc1`, the Z-AUC was -1.63. `CCOC(=O)N1c2ccc(C(F)(F)F)cc2[C@@H](N(Cc2cc(C(F)(F)F)cc(C(F)(F)F)c2)C(=O)OC)C[C@H]1CC`: the Z-AUC is -1.

Take `Cc1cnc(CNC(=O)c2c(=O)c3ccc(N4CCCN(C)CC4)nc3n3c2sc2ccccc23)cn1`: the Z-AUC is -0.335.

For the compound `CCCCC(F)(F)[C@@]1(O)CC[C@H]2[C@H](CC(=O)[C@@H]2CCCCCCC(=O)O)O1`, the Z-AUC was -0.514. `COC(=O)N1CCN(Cc2cccc(NC(=O)Nc3ccc(C)nc3)c2F)CC1`: the Z-AUC was -0.162.
